Measurements as given in PubChem BioAssay (NCATS).
Records with an inconclusive call do not appear. A call without a number means that no potency is given here. Active and inactive are the calls of the source. Unless noted, calls come from the whole dose curve; as a rule, active = well fitted inhibition curve with a large enough effect; inconclusive = small, poorly fitted or top-dose-only effect; inactive = flat fitted curve, though single readings scatter.

Key:
[1] = Stat Signaling Pathway (AID 446; active = well fitted curve in either direction with a large enough effect, not every such curve was filed as active;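 note: ME-180 cervical cancer cells given 40 pM IL-6 alongside compound; SIE-controlled beta-lactamase reporter measured as 460/530 nm FRET emission ratio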)
How it was run: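 ME-180 SIE-bla cells; overnight plating; cpd + IL-6 40 pM, 5 h, 37 C; LiveBLAzer 2.5 h RT; 460/530 nm emission ratio. Normalized to 300 pM IL-6 and 125 nM JAK inhibitor controls.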

AS120 = assay: qHTS profiling for inhibitors of Plasmodium falciparum proliferation (AID 504749); note: nearly all actives have a fitted effect of over 60% in size; note: potency is the fitted concentration of half-maximal effect; conditions: P. falciparum in erythrocytes, SYBR Green DNA, 72 h; series mostly up to 12.8 µM
How it was run: (§1)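 Infected RBCs, 0.3% parasitemia/2.5% Hct final; cpd 72 h, 37 C, 5% CO2; lysis buffer with saponin/triton/SYBR Green I, o/n RT dark; FI 485/535; norm. to artemisinin (0.29 uM) and DMSO.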

ATS189 = assay: as above; conditions: P. falciparum in erythrocytes, SYBR Green DNA, 72 h; series mostly up to 12.8 µM
How it was run: as §1

CP185 = assay: as above; conditions: P. falciparum in erythrocytes, SYBR Green DNA, 72 h; series mostly up to 12.8 µM
How it was run: as §1

CP191 = assay: as above; conditions: P. falciparum in erythrocytes, SYBR Green DNA, 72 h; series mostly up to 12.8 µM
How it was run: as §1

CP192 = assay: as above; conditions: P. falciparum in erythrocytes, SYBR Green DNA, 72 h; series mostly up to 12.8 µM
How it was run: as §1

CP211 = assay: as above; conditions: P. falciparum in erythrocytes, SYBR Green DNA, 72 h; series mostly up to 12.8 µM
How it was run: as §1

CP262 = assay: as above; conditions: P. falciparum in erythrocytes, SYBR Green DNA, 72 h; series mostly up to 12.8 µM
How it was run: as §1

CP268 = assay: as above; conditions: P. falciparum in erythrocytes, SYBR Green DNA, 72 h; series mostly up to 12.8 µM
How it was run: as §1

CP269 = assay: as above; conditions: P. falciparum in erythrocytes, SYBR Green DNA, 72 h; series mostly up to 12.8 µM
How it was run: as §1

CP305 = assay: as above; conditions: P. falciparum in erythrocytes, SYBR Green DNA, 72 h; series mostly up to 12.8 µM
How it was run: as §1

CP315 = assay: as above; conditions: P. falciparum in erythrocytes, SYBR Green DNA, 72 h; series mostly up to 12.8 µM
How it was run: as §1

CP325 = assay: as above; conditions: P. falciparum in erythrocytes, SYBR Green DNA, 72 h; series mostly up to 12.8 µM
How it was run: as §1

CP329 = assay: as above; conditions: P. falciparum in erythrocytes, SYBR Green DNA, 72 h; series mostly up to 12.8 µM
How it was run: as §1

FAB9 = assay: as above; conditions: P. falciparum in erythrocytes, SYBR Green DNA, 72 h; series mostly up to 12.8 µM
How it was run: as §1

GB4 = assay: as above; conditions: P. falciparum in erythrocytes, SYBR Green DNA, 72 h; series mostly up to 12.8 µM
How it was run: as §1

JCK = assay: as above; conditions: P. falciparum in erythrocytes, SYBR Green DNA, 72 h; series mostly up to 12.8 µM
How it was run: as §1

N140 = assay: as above; conditions: P. falciparum in erythrocytes, SYBR Green DNA, 72 h; series mostly up to 12.8 µM
How it was run: as §1

PC49 = assay: as above; conditions: P. falciparum in erythrocytes, SYBR Green DNA, 72 h; series mostly up to 12.8 µM
How it was run: as §1

TAB113 = assay: as above; conditions: P. falciparum in erythrocytes, SYBR Green DNA, 72 h; series mostly up to 12.8 µM
How it was run: as §1

NC[C@@H]1O[C@H](O[C@H]2[C@H](O)[C@H](O[C@@H]3O[C@H](CO)[C@@H](O)[C@H](N)[C@@H]3O)[C@@H](N)C[C@H]2N)[C@@H](O)[C@H](O)[C@@H]1O
outcome [1]: inactive | Potency (AS120): inactive | Potency (ATS189): inactive | Potency (CP185): inactive | Potency (CP191): inactive | Potency (CP192): inactive | Potency (CP211): inactive | Potency (CP262): inactive | Potency (CP268): inactive | Potency (CP269): inactive | Potency (CP305): inactive | Potency (CP315): inactive | Potency (CP325): inactive | Potency (CP329): inactive | Potency (FAB9): inactive | Potency (GB4): inactive | Potency (JCK): inactive | Potency (N140): inactive | Potency (PC49): inactive | Potency (TAB113): inactive

C[C@@H](CNC1CCCCC1)OC(=O)c1ccccc1
outcome [1]: inactive | Potency (ATS189): 3160 nM (active) | Potency (CP185): inactive | Potency (CP192): inactive | Potency (CP211): inactive | Potency (CP262): inactive | Potency (CP315): inactive | Potency (CP329): inactive | Potency (GB4): 4550 nM (active)

C[C@@H](C(=O)O)c1ccc(N2Cc3ccccc3C2=O)cc1
outcome [1]: inactive

CC1(C)[C@@H](OC(=O)CCC(=O)O)CC[C@@]2(C)[C@H]1CC[C@@]1(C)[C@H]2C(=O)C=C2[C@H]3C[C@](C)(C(=O)O)CC[C@]3(C)CC[C@@]21C
outcome [1]: inactive | Potency (AS120): inactive | Potency (ATS189): inactive | Potency (CP185): inactive | Potency (CP191): inactive | Potency (CP192): inactive | Potency (CP211): inactive | Potency (CP262): inactive | Potency (CP268): inactive | Potency (CP269): inactive | Potency (CP305): inactive | Potency (CP315): inactive | Potency (CP325): inactive | Potency (CP329): inactive | Potency (FAB9): inactive | Potency (GB4): inactive | Potency (JCK): inactive | Potency (N140): inactive | Potency (PC49): inactive | Potency (TAB113): inactive

O=C(O)COCCN1CCN([C@@H](c2ccccc2)c2ccc(Cl)cc2)CC1
outcome [1]: inactive | Potency (AS120): inactive | Potency (ATS189): inactive | Potency (CP185): inactive | Potency (CP192): inactive | Potency (CP211): inactive | Potency (CP262): inactive | Potency (CP268): inactive | Potency (CP269): inactive | Potency (CP305): inactive | Potency (CP315): inactive | Potency (CP325): inactive | Potency (CP329): inactive | Potency (FAB9): inactive | Potency (JCK): inactive | Potency (N140): inactive | Potency (PC49): inactive | Potency (TAB113): inactive

C[C@H](NCCC(c1ccccc1)c1ccccc1)c1ccccc1
outcome [1]: inactive

CC[N+]1(C)[C@@H]2CC[C@H]1CC(OC(=O)[C@H]1CC[C@@](C(=O)OC3C[C@H]4CC[C@@H](C3)[N+]4(C)CC)(c3ccccc3)c3ccccc31)C2 (some centres undefined)
outcome [1]: inactive

CCOC(=O)O[C@]1(C(=O)COC(=O)CC)CC[C@@H]2[C@@H]3CCC4=CC(=O)C=C[C@@]4(C)[C@H]3[C@H](O)C[C@]21C
outcome [1]: inactive | Potency (AS120): inactive | Potency (ATS189): inactive | Potency (CP185): inactive | Potency (CP191): inactive | Potency (CP192): inactive | Potency (CP211): inactive | Potency (CP262): inactive | Potency (CP268): inactive | Potency (CP269): inactive | Potency (CP305): inactive | Potency (CP315): inactive | Potency (CP325): inactive | Potency (CP329): inactive | Potency (FAB9): inactive | Potency (GB4): inactive | Potency (JCK): inactive | Potency (N140): inactive | Potency (PC49): inactive | Potency (TAB113): inactive

O=C(O)CCCC[C@H]1SC[C@H]2NC(=O)N[C@@H]21
outcome [1]: inactive

O=C(c1cc(C(F)(F)F)cc(C(F)(F)F)c1)N1CCC[C@@]2(CCN(c3ccccn3)C2)C1
outcome [1]: inactive

N[C@H](Cc1cc(I)c(Oc2cc(I)c(O)c(I)c2)c(I)c1)C(=O)O
outcome [1]: inactive

COc1cc(N[C@@H](C)CCCN)c2ncccc2c1
outcome [1]: inactive | Potency (AS120): 794 nM (active) | Potency (ATS189): 2240 nM (active) | Potency (CP185): 2000 nM (active) | Potency (CP191): 1000 nM (active) | Potency (CP192): 2560 nM (active) | Potency (CP211): 2280 nM (active) | Potency (CP262): 1280 nM (active) | Potency (CP268): 1610 nM (active) | Potency (CP269): 1810 nM (active) | Potency (CP305): 1810 nM (active) | Potency (CP315): 5730 nM (active) | Potency (CP325): 2030 nM (active) | Potency (CP329): 3610 nM (active) | Potency (FAB9): 891 nM (active) | Potency (GB4): 809 nM (active) | Potency (JCK): 3980 nM (active) | Potency (N140): 2820 nM (active) | Potency (PC49): 2240 nM (active) | Potency (TAB113): 1410 nM (active)

CCC(=O)[C@@]1(C)[C@H](C)C[C@@H]2[C@@H]3CCC4=CC(=O)C=C[C@@]4(C)[C@H]3[C@H](O)C[C@]21C
outcome [1]: inactive | Potency (AS120): inactive | Potency (ATS189): inactive | Potency (CP185): inactive | Potency (CP191): inactive | Potency (CP192): inactive | Potency (CP211): inactive | Potency (CP262): inactive | Potency (CP268): inactive | Potency (CP269): inactive | Potency (CP305): inactive | Potency (CP315): inactive | Potency (CP325): inactive | Potency (CP329): inactive | Potency (FAB9): inactive | Potency (GB4): inactive | Potency (JCK): inactive | Potency (PC49): inactive | Potency (TAB113): inactive

COc1ccc2c(c1)N(C[C@@H](C)CN(C)C)c1ccccc1S2
outcome [1]: inactive | Potency (AS120): inactive | Potency (ATS189): inactive | Potency (CP185): inactive | Potency (CP191): inactive | Potency (CP192): inactive | Potency (CP211): inactive | Potency (CP262): inactive | Potency (CP268): inactive | Potency (CP269): inactive | Potency (CP305): inactive | Potency (CP315): inactive | Potency (CP325): inactive | Potency (CP329): inactive | Potency (FAB9): inactive | Potency (JCK): inactive | Potency (N140): inactive | Potency (PC49): inactive | Potency (TAB113): inactive

C=Cc1c(C)c2cc3nc(cc4[nH]c(cc5nc(cc1[nH]2)C(C)=C5CCC(=O)O)c(CCC(=O)OC)c4C)[C@@]1(C)C3=CC=C(C(=O)OC)[C@H]1C(=O)OC (tested in a mixture with another compound)
Potency (AS120): 5620 nM (active) | Potency (ATS189): 7080 nM (active) | Potency (CP191): 11200 nM (active) | Potency (CP192): inactive | Potency (CP262): inactive | Potency (CP269): inactive | Potency (CP305): inactive | Potency (CP315): inactive | Potency (CP325): inactive | Potency (CP329): inactive | Potency (GB4): 12000 nM (active) | Potency (N140): 7080 nM (active) | Potency (PC49): 5010 nM (active) | Potency (TAB113): 1780 nM (active)

C[C@@H](Cc1cccc(C(F)(F)F)c1)NCCOC(=O)c1ccccc1
outcome [1]: inactive

CCN(CC)CCOC(=O)[C@@H](c1ccccc1)C1CCCCC1
outcome [1]: inactive

Cc1onc(-c2c(F)cccc2Cl)c1C(=O)N[C@H]1C(=O)N2[C@H]1SC(C)(C)[C@H]2C(=O)O
outcome [1]: inactive

O[C@@](CCN1CCCCC1)(c1ccccc1)[C@@H]1C[C@H]2C=C[C@@H]1C2
outcome [1]: inactive

COC(=O)C1=C(C)NC(C)=C(C(=O)OCCN(C)Cc2ccccc2)[C@H]1c1cccc([N+](=O)[O-])c1
outcome [1]: inactive

CC1(C)S[C@@H]2[C@H](NC(=O)[C@@H](N)c3ccccc3)C(=O)N2[C@H]1C(=O)O[C@H]1OC(=O)c2ccccc21
Potency (AS120): inactive | Potency (ATS189): inactive | Potency (CP185): inactive | Potency (CP191): inactive | Potency (CP192): inactive | Potency (CP211): inactive | Potency (CP262): inactive | Potency (CP268): inactive | Potency (CP269): inactive | Potency (CP305): inactive | Potency (CP315): inactive | Potency (CP325): inactive | Potency (CP329): inactive | Potency (FAB9): inactive | Potency (GB4): inactive | Potency (JCK): inactive | Potency (N140): inactive | Potency (PC49): inactive | Potency (TAB113): inactive
